# From PubChem BioAssay
# The source made the active and inactive calls.
# Assays:
# [1] = test system: PRMT1 (protein arginine N-methyltransferase 1); assay: small molecules binding arginine methyltransferase PRMT1 – biochemical, small-molecule microarray, 635 nm fluorescence, primary screen (AID 1088); settings: higher = more signal;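 further: binding of Prmt1 protein to compounds spotted on small-molecule microarray slides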
# [2] = growth effects on S. cerevisiae YJM789 – YJM789 clinical isolate, OD600, 24 h, basal, primary screen (AID 1089); settings: higher = more signal, called active from +8 up or from −8 down;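 further: growth of clinical yeast isolate S. cerevisiae YJM 789 seeded 1000 cells per well; test concentration not given here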
# [3] = S. pombe growth modifiers, basal conditions – strain 972, OD600, 24 h, no modulator, primary screen (AID 1090);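 further: basal condition with compound alone and no growth modifier present; test concentration not given here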; settings: S. pombe 972 growth, higher = more signal, called active from +8 up or from −8 down
# [4] = budding yeast growth modifiers under rapamycin – strain BY4716, OD600, 96 h, primary screen (AID 1091); further: test concentration not given here; settings: S. cerevisiae BY4716 + rapamycin, higher = more signal, called active from +8 up or from −8 down
# [5] = target: Torsin-1A-interacting protein 2 (Homo sapiens) (UniProt Q8NFQ8); assay: small molecules binding lysate-expressed LULL1 – cell lysate, human LULL1 lysate, 635/667 nm fluorescence, primary screen (AID 1092); settings: small-molecule microarray, hLULL1 lysate binding, 635 nm fluorescence; higher = more signal;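 further: probe is lysate of COS7 cells overexpressing human LULL1; score merges per-feature 667 nm fluorescence with signal-to-noise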
# [6] = optical density change of DRC41 E. coli – strain DRC41, OD650, 24 h, E. coli filamentation project, primary screen (AID 1093);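 further: MC1000 strain lacking acrAB efflux and sulA so SOS filamentation is blocked; test concentration not given here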; settings: E. coli DRC41 growth, higher = more signal, called active from +8 up or from −8 down
# [7] = probe aLefty2 binding to arrayed compounds – biochemical, biotinylated probe, 635/667 nm fluorescence, primary screen (AID 1094); settings: small-molecule microarray, higher = more signal;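 further: score merges spot fluorescence near 667 nm with spot signal-to-noise ratio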
# [8] = test system: Noggin (protein binding on small-molecule microarray); assay: small molecules binding Noggin protein – biochemical, 635/667 nm fluorescence, primary screen (AID 1095); settings: 635 nm fluorescence, higher = more signal;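 further: score merges 667 nm feature fluorescence with signal to noise over triplicate slides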
# [9] = target: Neurogenic locus notch homolog protein 3 (Homo sapiens) (UniProt Q9UM47); assay: small molecules binding NOTCH3 protein – biochemical, 635/667 nm fluorescence, primary screen (AID 1096); settings: small-molecule microarray, 635 nm fluorescence, higher = more signal
# [10] = probe aEGFR binding to arrayed compounds – biochemical, biotinylated probe, 635/667 nm fluorescence, primary screen (AID 1097); settings: small-molecule microarray, higher = more signal;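 further: probe is a biotinylated anti-EGFR antibody binding compounds printed on slides; score combines fluorescence near 667 nm and signal to noise of each spot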
# [11] = test system: Plasmodium falciparum Sir2 (PF13_0152, Sir2A); assay: Plasmodium falciparum Sir2A binding compounds – biochemical, small-molecule microarray, 635 nm fluorescence, primary screen (AID 1098); settings: fluorescence 635 nm, higher = more signal;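 further: score merges spot fluorescence intensity with its signal-to-noise ratio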
# [12] = probe aDKK1 binding to arrayed compounds – biochemical, biotinylated probe, 635/667 nm fluorescence, primary screen (AID 1099); settings: small-molecule microarray, higher = more signal;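 further: score merges 667nm spot fluorescence with signal to noise across triplicate slides; reference of the scale not given here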
# [13] = probe aCHRDL2 binding to arrayed compounds – biochemical, biotinylated probe, 635/667 nm fluorescence, primary screen (AID 1100); settings: small-molecule microarray, higher = more signal
# [14] = change in splice reporter luminescence, either direction, cell-based, HEK293, spliceosome inhibition project, primary screen (AID 1101); settings: HEK293 splicing luciferase reporter, 24 h, higher = more signal, called active from +8 up or from −8 down;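 further: HEK293 cells carrying a splicing-competent luciferase reporter gene; test concentration not given here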
# [15] = target: Fibroblast growth factor 10 (Homo sapiens) (UniProt O15520); assay: compounds binding fibroblast growth factor 10 – biochemical, small-molecule microarray, 635 nm fluorescence, primary screen (AID 1102); settings: FGF10 binding, fluorescence 635 nm, higher = more signal
# [16] = test system: glycogen synthase kinase-3 (GSK3A per assay name; protocol says GSK3B); assay: compounds binding glycogen synthase kinase-3 – biochemical, small-molecule microarray, 635 nm fluorescence, GSK3A, primary screen (AID 1103); settings: fluorescence 635 nm, higher = more signal; further: the record names both GSK3A and GSK3B
# [17] = target: Epidermal growth factor receptor (Homo sapiens) (UniProt P00533); assay: compounds binding epidermal growth factor receptor – biochemical, small-molecule microarray, 635 nm fluorescence, primary screen (AID 1104); settings: EGFR binding, higher = more signal;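 further: score merges 667 nm emission intensity with spot signal to noise over triplicate slides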
# [18] = target: Follistatin-related protein 3 (Homo sapiens) (UniProt O95633); assay: compounds binding follistatin-related protein 3 – biochemical, small-molecule microarray, 635 nm fluorescence, primary screen (AID 1105); settings: FSTL3 binding, higher = more signal;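 further: score merges emission near 667 nm and signal to noise per printed spot across three slides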
# [19] = target: Dickkopf-related protein 1 (Homo sapiens) (UniProt O94907); assay: small molecules binding DKK1 protein – biochemical, small-molecule microarray, 635 nm fluorescence scan, primary screen (AID 1106); settings: higher = more signal;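 further: score merges emission near 667 nm with signal to noise over three replicate slides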
# [20] = test system: Inhibin beta A chain (activin A); assay: small molecules binding activin A – biochemical, small-molecule microarray, 635 nm fluorescence scan, primary screen (AID 1107); settings: INHBA, higher = more signal;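 further: mouse activin A protein probed at 4.33 µg/mL on printed slides; score merges bound-protein fluorescence near 667 nm with spot signal-to-noise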
# Sequence of Fibroblast growth factor 10 (Homo sapiens) (O15520 whole entry, looked up): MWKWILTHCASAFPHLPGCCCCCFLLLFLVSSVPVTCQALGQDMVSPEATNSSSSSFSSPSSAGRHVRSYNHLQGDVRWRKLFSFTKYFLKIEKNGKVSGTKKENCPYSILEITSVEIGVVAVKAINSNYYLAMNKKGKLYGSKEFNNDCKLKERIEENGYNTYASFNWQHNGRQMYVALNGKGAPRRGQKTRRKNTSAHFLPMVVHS
# Sequence of Epidermal growth factor receptor (Homo sapiens) (P00533 whole entry, looked up): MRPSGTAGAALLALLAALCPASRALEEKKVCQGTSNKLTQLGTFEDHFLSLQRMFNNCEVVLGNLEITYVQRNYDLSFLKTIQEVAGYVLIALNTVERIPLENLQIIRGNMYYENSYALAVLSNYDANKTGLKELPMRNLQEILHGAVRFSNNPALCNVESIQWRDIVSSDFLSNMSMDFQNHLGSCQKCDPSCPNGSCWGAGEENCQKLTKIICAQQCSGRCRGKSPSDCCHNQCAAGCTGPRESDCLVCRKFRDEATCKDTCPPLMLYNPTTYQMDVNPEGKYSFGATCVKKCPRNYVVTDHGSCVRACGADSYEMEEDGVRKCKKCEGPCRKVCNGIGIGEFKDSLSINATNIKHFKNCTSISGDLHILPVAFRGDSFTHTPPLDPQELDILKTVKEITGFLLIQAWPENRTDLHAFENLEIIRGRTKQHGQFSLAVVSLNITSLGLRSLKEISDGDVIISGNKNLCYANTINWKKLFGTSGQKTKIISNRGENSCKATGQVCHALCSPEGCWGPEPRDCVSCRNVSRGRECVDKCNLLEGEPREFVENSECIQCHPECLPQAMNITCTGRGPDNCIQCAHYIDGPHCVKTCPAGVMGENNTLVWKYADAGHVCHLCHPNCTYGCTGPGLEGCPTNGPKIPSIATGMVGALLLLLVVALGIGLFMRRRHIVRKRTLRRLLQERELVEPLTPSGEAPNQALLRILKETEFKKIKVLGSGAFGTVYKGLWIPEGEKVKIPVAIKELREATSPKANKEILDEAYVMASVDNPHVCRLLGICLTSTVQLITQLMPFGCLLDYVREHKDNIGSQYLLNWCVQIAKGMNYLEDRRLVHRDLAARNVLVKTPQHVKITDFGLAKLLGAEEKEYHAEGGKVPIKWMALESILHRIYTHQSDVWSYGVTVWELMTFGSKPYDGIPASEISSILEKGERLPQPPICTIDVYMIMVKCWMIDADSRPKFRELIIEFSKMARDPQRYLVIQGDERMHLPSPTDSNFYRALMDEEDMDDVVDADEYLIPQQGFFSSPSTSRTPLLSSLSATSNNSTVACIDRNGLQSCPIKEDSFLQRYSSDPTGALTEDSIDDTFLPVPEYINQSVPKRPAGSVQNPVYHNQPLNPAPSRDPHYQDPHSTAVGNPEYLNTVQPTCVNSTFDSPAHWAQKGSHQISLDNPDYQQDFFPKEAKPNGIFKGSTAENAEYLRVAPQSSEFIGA
# Sequence of Neurogenic locus notch homolog protein 3 (Homo sapiens) (Q9UM47 whole entry, looked up): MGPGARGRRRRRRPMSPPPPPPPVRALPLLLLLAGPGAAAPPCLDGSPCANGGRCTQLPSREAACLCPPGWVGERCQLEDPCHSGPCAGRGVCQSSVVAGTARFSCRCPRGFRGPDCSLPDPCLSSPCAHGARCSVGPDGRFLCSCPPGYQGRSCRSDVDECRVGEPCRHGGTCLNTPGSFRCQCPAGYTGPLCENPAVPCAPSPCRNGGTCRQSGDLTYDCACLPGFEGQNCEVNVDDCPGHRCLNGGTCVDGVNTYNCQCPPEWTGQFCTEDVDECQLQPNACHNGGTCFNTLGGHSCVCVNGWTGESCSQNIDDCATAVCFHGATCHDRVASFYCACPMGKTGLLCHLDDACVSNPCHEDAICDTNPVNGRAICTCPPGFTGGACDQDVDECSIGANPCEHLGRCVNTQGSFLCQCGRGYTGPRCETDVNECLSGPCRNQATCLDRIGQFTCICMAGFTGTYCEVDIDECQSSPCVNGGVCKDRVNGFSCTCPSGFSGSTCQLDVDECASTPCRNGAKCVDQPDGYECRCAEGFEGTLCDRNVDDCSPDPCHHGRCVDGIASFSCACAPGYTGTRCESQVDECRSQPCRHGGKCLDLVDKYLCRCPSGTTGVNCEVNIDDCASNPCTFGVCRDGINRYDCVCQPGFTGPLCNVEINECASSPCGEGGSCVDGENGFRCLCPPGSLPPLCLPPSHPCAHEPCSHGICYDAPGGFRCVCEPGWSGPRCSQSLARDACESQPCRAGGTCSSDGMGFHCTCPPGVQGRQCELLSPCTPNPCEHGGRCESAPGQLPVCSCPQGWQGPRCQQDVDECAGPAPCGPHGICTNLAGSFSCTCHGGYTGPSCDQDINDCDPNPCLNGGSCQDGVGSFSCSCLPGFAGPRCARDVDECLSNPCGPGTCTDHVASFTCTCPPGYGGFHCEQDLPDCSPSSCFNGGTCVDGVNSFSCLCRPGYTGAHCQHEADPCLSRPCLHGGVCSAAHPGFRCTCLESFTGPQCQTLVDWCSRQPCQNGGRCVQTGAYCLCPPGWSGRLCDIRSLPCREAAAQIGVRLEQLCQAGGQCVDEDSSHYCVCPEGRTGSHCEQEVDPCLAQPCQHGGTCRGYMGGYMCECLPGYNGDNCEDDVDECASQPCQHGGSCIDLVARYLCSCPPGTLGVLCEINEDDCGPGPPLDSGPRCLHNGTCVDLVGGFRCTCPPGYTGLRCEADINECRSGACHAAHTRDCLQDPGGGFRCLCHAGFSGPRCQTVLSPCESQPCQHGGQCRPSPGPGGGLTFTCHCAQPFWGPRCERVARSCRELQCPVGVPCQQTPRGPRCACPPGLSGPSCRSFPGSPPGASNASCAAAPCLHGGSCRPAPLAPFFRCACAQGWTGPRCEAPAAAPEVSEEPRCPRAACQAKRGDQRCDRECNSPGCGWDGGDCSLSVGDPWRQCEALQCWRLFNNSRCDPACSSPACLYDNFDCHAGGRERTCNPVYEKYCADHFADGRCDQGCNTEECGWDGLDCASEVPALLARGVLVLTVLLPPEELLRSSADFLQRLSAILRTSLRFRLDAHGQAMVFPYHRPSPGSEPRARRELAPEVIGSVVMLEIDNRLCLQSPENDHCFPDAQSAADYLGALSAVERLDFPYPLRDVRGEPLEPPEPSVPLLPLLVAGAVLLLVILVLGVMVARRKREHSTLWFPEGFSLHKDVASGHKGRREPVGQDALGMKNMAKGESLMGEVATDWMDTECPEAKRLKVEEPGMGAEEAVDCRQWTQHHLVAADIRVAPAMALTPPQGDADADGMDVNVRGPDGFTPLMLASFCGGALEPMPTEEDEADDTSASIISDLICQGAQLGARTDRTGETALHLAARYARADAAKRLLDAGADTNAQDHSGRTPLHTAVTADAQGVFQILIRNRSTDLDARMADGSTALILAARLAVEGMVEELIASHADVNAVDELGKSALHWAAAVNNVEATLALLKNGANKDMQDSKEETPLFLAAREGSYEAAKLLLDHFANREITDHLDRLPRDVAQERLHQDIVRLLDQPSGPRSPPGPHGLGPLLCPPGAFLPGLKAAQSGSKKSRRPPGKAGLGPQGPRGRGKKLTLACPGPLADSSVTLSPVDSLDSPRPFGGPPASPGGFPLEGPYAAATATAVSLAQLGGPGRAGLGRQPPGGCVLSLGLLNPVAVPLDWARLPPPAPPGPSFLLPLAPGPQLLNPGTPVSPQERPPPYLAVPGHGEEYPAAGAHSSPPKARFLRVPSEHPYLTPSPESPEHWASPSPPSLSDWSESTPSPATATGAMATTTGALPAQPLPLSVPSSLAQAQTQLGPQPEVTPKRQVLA
# Sequence of Dickkopf-related protein 1 (Homo sapiens) (O94907 whole entry, looked up): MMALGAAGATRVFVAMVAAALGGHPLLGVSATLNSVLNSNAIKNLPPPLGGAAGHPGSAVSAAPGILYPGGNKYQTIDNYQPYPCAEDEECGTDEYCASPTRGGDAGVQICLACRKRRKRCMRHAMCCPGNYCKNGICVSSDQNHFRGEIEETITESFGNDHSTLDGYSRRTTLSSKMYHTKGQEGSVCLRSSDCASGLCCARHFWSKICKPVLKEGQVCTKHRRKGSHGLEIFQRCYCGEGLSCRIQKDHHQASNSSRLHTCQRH
# Sequence of Torsin-1A-interacting protein 2 (Homo sapiens) (Q8NFQ8 whole entry, looked up): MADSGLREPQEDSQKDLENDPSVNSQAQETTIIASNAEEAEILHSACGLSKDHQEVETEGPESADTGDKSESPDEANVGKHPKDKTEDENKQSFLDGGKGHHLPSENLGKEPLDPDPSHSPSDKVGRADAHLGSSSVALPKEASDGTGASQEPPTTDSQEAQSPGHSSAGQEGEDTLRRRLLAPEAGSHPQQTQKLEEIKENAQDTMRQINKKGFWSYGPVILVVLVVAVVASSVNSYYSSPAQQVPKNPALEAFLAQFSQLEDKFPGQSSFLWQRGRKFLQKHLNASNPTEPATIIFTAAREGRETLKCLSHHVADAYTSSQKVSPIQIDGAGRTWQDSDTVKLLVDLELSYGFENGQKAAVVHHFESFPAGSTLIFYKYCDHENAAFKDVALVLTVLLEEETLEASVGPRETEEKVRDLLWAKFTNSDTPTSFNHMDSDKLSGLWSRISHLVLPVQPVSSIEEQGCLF
# Sequence of Follistatin-related protein 3 (Homo sapiens) (O95633 whole entry, looked up): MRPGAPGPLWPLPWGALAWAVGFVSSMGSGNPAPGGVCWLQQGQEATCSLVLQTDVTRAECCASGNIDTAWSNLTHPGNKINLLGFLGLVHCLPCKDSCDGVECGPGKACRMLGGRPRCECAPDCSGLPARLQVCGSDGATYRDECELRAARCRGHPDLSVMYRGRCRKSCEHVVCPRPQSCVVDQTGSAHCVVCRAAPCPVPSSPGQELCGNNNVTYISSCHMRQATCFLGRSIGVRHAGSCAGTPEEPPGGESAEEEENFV
Compound,composite z-score [1],z-score [2],z-score [3],z-score [4],composite z-score [5],z-score [6],composite z-score [7],composite z-score [8],composite z-score [9],composite z-score [10],composite z-score [11],composite z-score [12],composite z-score [13],z-score [14],composite z-score [15],composite z-score [16],composite z-score [17],composite z-score [18],composite z-score [19],composite z-score [20]
COC(=O)C(CC#Cc1ccc2c(c1)[C@]1(C(=O)N2)[C@H](c2ccc(O)cc2)N2[C@H](c3ccccc3)[C@H](c3ccccc3)OC(=O)[C@H]2[C@@H]1C(=O)N1CCCCCCC1)C(=O)OC,1.53,-1.87 (inactive),-1.29 (inactive),-0.939 (inactive),4.02,0.88 (inactive),1.5,1.91,1.14,0.804,1.48,2.23,1.22,-0.83 (inactive),0.869,1.32,0.765,1.54,1.22,1.77
CC(C)(C)OC(=O)CC[C@]1(C(=O)N2CCCCC2)COC(c2ccc(OCCCO)cc2)=N1,1.47,-1.1 (inactive),-0.878 (inactive),-1.57 (inactive),3.57,0.992 (inactive),0.066,0.318,0.79,-0.0139,1.7,0.14,0.48,-0.527 (inactive),1.54,1.29,0.101,0.324,-0.421,0.567
CCN(CC)c1ccc(N2CC=CC34O[C@@H]5/C=C\CCC(C)OC(=O)C5[C@H]3C(=O)N(C(C)CO)[C@@H]4C2=O)cc1 (stereo not given in full),0.41,0.217 (inactive),-1.41 (inactive),-0.0932 (inactive),-0.139,1.13 (inactive),-0.149,0.07,-0.419,-0.206,-0.516,-0.47,-0.514,0.0828 (inactive),-0.408,-0.189,-0.455,-0.159,0.492,1.5
CN1C(=O)C2C=CC(C(O)c3cc(C(F)(F)F)cc(C(F)(F)F)c3)N(NC(=O)OC(C)(C)C)C2C1=O (stereo not given),1.56,-0.403 (inactive),-0.983 (inactive),-0.314 (inactive),3.61,-0.0262 (inactive),0.322,0.421,0.995,0.0169,0.733,0.781,1.05,-0.149 (inactive),0.959,1.3,0.497,1.32,-0.868,0.279
